Results filed as inconclusive are left out. A call without a number means that no potency is given here. Active and inactive are the calls of the source. Calls come from the whole dose curve; as a rule, active = well fitted activation curve with a large enough effect in the repeat runs; inconclusive = weak or mixed curves; inactive = flat fitted curve, though single readings scatter.

The nature of the experiment: A CellTox Green Cytotoxicity Assay to monitor cytotoxicity in HepG2 cells - 8 hour (AID 1224890). Note: nearly all actives have a fitted effect of over 45% in size. As to conditions: CellTox Green fluorescence; series mostly up to 76.8 µM. The procedure, abridged:
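HepG2, 600 cells/well premixed w/ CellTox Green; 5 h settle, 37 C/5% CO2; pintool cpd add (DMSO); 37 C, 40 h; fluorescence read at 0, 8, 16, 24, 32, 40 h.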
As for `Nc1nc(-c2ccc([N+](=O)[O-])cc2)cs1`, the Potency result was “inactive”.

Regarding `Cc1cccc(C)c1NC(=O)c1cc(S(N)(=O)=O)c(Cl)cc1O`, the Potency result was “inactive”. As for `CCCCCCCCCCCCCOC(=O)CCSCCC(=O)OCCCCCCCCCCCCC`, the cytotoxicity increase was 4.96% [at 15.8 µM] (inactive).

As for `CC(=O)N[C@@H](Cc1ccc(O)cc1)C(=O)O`, the Potency entry was “inactive”. As to `CCCCCC`, the Potency entry is “inactive”. Still for that read-out and setting: the same measure for `Cc1ccccc1S(N)(=O)=O`: “inactive”; for `CCN(CC)CCOC(=O)C(c1ccccc1)c1ccccc1`: “inactive”; for `O=S(=O)(O)CO`: “inactive”. Same read-out and setting: the value for `CC(=O)OCC1=C(C(=O)O)N2C(=O)[C@@H](NC(=O)CSc3ccncc3)[C@H]2SC1` was “inactive”. In the case of `O=C(O)CN1C(=O)c2cccc3cccc(c23)C1=O`, the Potency result was “inactive”. On to `SCCc1cnccn1`, for which the Potency result is “inactive”. On the same count and under the same terms, the value for `COc1ccc(C)cc1` was “inactive”. In the case of `CC(C)c1ccc(C(=O)N=C(N)N)cc1S(C)(=O)=O`, the Potency entry was “inactive”.

On to `O=C1OC(=O)c2c(Br)c(Br)c(Br)c(Br)c21`, for which the Potency result is “inactive”. Regarding `OCC(CO)n1cnc(-c2ccc(F)cc2)c1-c1ccnc(Oc2ccccc2)n1`, the Potency entry was “inactive”. Regarding `C1CCCCC1`, the Potency result was “inactive”. On the same count and under the same terms, the value for `Cc1c[nH]c2ccccc12` was “inactive”.

In the case of `O=C(O)CCS`, the Potency entry was “inactive”.

For `Cc1ccc2nc(N)[nH]c(=O)c2c1Sc1ccncc1`, the Potency entry was “inactive”. Still for that read-out and setting: the same measure for `O=C(O)CCCc1c[nH]c2ccccc12`: “inactive”. On the same count and under the same terms, the value for `CCCCCCCC(=O)Oc1c(Br)cc(C#N)cc1Br` was “inactive”; that for `CCN(CC)CC(=O)Nc1c(C)cccc1C(=O)OC` was “inactive”.

Take `CC(C)N=C=NC(C)C`: the Potency result is “inactive”. Still for that read-out and setting: the same measure for `CC1CCCO1` (stereo unspecified): “inactive”.

As for `[Cl][Nd]([Cl])[Cl]`, the Potency entry was “inactive”. On the same count and under the same terms, the same measure for `CC1=CC[C@@]23C[C@@H]1C(C)(C)[C@@H]2CC[C@H]3C`: “inactive”.

Source of the values: PubChem BioAssay (Tox21).
